{
  "source": "paper PMC7862700",
  "about": "“An all-to-all approach to the identification of sequence-specific readers for epigenetic DNA modifications on cytosine”",
  "assay_in_all_cases": "DAPPL (digital affinity profiling via proximity ligation, sequencing); 10 mM Tris-HCl pH 7.5, 50 mM NaCl, 1 mM DTT, 4% glycerol, room temperature, 30 min; GST-TFs on glutathione beads, 16-mer random dsDNA library, 0.1% formaldehyde crosslink after washing; high values mean tight binding",
  "details_in_all_cases": "protein: recombinant; tags: N-terminal GST; dsDNA, one strand shown",
  "key": {"FLI1": {"molecular_target": "T1, FLI1 (Homo sapiens, UniProt Q01543 1-452)", "T1 sequence": "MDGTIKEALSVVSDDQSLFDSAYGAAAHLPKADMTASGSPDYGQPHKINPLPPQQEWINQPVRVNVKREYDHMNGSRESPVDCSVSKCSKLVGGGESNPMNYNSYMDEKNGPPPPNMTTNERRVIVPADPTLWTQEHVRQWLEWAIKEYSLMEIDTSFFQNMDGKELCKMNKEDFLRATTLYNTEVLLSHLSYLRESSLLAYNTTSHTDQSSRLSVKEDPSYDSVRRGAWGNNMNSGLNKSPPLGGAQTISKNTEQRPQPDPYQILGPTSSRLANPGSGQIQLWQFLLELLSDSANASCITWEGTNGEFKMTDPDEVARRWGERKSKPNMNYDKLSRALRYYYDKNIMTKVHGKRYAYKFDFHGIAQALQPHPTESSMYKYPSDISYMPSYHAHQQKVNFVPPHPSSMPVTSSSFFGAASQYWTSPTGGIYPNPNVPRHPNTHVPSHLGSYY", "method_in_brief": "(§1)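 Pools of DNA-barcoded human transcription factors, expressed in yeast as GST fusions on glutathione beads and combined with a tag-only sample, were incubated with 200 nmole of a 16-mer random double-stranded DNA library. Incubation took 30 min at room temperature in Tris/NaCl/DTT/glycerol buffer and was followed by washing, 0.1% formaldehyde crosslinking, proximity ligation (BsaI/T4 ligase, 1 h, 37 °C), PCR amplification and sequencing on an Illumina NextSeq500. Binding signal is the ratio of a hexamer's read frequency for a factor to its frequency for the tag-only sample.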"}, "ELK1": {"molecular_target": "T2, ELK1 (Homo sapiens, UniProt P19419 1-428)", "T2 sequence": "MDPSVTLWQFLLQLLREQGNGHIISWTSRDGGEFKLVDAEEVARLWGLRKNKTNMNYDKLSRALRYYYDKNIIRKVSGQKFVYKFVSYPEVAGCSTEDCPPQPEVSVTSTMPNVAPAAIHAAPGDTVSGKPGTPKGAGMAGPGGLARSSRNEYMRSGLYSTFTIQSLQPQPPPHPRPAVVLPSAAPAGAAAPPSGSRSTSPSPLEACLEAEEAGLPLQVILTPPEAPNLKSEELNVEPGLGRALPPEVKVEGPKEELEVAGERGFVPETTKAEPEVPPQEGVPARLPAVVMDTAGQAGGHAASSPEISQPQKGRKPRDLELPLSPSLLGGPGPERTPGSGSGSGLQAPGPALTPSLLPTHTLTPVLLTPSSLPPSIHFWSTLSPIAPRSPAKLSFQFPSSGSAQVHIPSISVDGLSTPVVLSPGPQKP", "method_in_brief": "as §1"}, "GABPA": {"molecular_target": "T3, GABPA (Homo sapiens, UniProt Q06546 1-454)", "T3 sequence": "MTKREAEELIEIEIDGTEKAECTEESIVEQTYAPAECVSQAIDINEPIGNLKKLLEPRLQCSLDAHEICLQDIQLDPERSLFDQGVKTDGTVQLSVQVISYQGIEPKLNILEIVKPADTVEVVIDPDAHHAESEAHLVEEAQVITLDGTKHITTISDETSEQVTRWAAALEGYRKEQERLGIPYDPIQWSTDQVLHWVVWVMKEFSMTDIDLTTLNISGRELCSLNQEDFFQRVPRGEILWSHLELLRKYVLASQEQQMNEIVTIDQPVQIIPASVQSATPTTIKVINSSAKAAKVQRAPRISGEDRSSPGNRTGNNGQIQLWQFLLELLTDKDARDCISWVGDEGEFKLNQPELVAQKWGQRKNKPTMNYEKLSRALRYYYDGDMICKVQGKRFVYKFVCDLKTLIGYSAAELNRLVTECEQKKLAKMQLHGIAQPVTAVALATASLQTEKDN", "method_in_brief": "as §1"}, "ERG": {"molecular_target": "T4, ERG (Homo sapiens, UniProt P11308 1-479)", "T4 sequence": "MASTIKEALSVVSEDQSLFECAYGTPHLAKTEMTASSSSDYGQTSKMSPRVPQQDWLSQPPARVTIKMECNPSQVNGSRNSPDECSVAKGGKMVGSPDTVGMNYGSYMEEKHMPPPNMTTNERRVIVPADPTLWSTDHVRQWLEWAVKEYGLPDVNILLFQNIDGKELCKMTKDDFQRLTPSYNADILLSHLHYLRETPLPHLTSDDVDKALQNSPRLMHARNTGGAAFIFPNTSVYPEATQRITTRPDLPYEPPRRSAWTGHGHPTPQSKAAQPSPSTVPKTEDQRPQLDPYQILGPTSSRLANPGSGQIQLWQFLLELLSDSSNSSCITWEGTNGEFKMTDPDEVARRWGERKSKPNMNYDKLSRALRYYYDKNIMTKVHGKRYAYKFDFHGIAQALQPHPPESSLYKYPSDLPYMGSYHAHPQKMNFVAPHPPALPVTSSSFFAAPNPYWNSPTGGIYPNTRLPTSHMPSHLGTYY", "method_in_brief": "as §1"}, "ELF1": {"molecular_target": "ELF1 (Homo sapiens, UniProt P32519 1-619)", "sequence (P32519 whole entry)": "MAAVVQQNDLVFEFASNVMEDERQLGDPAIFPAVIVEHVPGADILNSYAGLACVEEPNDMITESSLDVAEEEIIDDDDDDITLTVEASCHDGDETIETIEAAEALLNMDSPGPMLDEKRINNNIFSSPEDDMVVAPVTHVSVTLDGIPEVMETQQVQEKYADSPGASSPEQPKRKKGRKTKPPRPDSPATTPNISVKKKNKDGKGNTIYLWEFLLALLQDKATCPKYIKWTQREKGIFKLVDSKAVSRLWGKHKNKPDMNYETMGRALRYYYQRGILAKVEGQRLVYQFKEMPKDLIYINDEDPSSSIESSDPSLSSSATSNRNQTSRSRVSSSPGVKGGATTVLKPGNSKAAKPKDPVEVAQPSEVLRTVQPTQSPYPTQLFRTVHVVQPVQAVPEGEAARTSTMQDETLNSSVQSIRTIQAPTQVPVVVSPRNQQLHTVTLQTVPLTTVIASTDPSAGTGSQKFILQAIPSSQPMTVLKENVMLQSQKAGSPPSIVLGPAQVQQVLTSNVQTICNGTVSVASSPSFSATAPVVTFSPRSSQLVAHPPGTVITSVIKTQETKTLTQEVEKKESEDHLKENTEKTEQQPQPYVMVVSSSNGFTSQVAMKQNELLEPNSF", "method_in_brief": "as §1"}, "EHF": {"molecular_target": "T5, EHF (Homo sapiens, UniProt Q9NZC4 1-300)", "T5 sequence": "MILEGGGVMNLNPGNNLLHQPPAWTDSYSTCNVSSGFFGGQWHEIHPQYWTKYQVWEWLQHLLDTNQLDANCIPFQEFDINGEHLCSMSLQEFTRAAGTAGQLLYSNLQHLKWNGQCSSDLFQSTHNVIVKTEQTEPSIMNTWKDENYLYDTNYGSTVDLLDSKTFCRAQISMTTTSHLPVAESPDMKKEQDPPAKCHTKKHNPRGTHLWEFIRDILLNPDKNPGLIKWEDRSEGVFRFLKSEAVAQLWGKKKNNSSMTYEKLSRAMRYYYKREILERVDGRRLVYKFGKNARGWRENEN", "method_in_brief": "as §1"}, "SPI1": {"molecular_target": "SPI1 (Homo sapiens, UniProt P17947 1-270)", "method_in_brief": "as §1"}, "SPIB": {"molecular_target": "SPIB (Homo sapiens, UniProt Q01892 1-262)", "sequence (Q01892 whole entry)": "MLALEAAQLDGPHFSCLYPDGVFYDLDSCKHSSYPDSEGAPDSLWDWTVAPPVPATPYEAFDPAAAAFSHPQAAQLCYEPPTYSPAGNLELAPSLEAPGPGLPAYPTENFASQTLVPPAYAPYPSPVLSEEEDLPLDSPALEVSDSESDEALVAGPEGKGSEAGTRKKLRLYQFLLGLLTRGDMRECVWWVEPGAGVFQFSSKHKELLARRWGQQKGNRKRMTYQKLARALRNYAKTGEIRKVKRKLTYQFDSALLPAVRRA", "method_in_brief": "as §1"}, "ELK3": {"molecular_target": "T6, ELK3 (Homo sapiens, UniProt P41970 1-407)", "T6 sequence": "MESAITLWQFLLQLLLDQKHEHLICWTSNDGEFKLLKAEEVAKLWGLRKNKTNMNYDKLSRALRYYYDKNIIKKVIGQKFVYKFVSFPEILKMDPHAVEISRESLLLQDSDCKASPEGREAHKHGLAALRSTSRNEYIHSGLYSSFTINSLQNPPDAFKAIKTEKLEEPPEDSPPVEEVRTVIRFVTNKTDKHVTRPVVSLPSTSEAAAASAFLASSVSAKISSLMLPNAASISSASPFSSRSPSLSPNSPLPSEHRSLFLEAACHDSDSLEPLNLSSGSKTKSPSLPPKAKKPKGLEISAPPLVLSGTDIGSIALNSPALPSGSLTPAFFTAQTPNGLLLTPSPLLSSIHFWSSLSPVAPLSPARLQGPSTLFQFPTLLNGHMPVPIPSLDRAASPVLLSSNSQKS", "method_in_brief": "as §1"}},
  "data": [
    {"sequence": "ATAGAT", "values": [
      {"measurement": "binding signal", "setting": "FLI1", "result": "1.16 fold enrichment (6-mer frequency, TF over GST control)"},
      {"measurement": "binding signal", "setting": "ELK1", "result": "1.14 fold enrichment (6-mer frequency, TF over GST control)"},
      {"measurement": "binding signal", "setting": "GABPA", "result": "1.17 fold enrichment (6-mer frequency, TF over GST control)"},
      {"measurement": "binding signal", "setting": "ERG", "result": "1.11 fold enrichment (6-mer frequency, TF over GST control)"},
      {"measurement": "binding signal", "setting": "ELF1", "result": "1.23 fold enrichment (6-mer frequency, TF over GST control)"},
      {"measurement": "binding signal", "setting": "EHF", "result": "1.17 fold enrichment (6-mer frequency, TF over GST control)"},
      {"measurement": "binding signal", "setting": "SPI1", "result": "1.07 fold enrichment (6-mer frequency, TF over GST control)"},
      {"measurement": "binding signal", "setting": "SPIB", "result": "1.16 fold enrichment (6-mer frequency, TF over GST control)"},
      {"measurement": "binding signal", "setting": "ELK3", "result": "1.23 fold enrichment (6-mer frequency, TF over GST control)"}
    ]}
  ]
}
